Our source for the outcome and max dye equivalency values is PubChem BioAssay AID591 (National Center for Advancing Translational Sciences (NCATS), 2007).

The whole screen tested about 59,000 compounds, of which about 60 (0.1%) were called active. How the calls were made is not given here. Many of the other results were omitted from the sample, so actives are more common in it than they were.

This assay can be described thus: qHTS Assay for Spectroscopic Profiling in A488 Spectral Region. Particulars: compound autofluorescence; max dye equivalency: Compound Type: qHTS ECL - SigmaAldrich, active compounds read high unless noted; outcome: dye equivalency, Compound Type: qHTS ECL - MLSMR unless noted. The text has this:
NIH Molecular Libraries Screening Centers Network [MLSCN]
NIH Chemical Genomics Center [NCGC]
Occasionally, the artifactual effect may originate from the compounds own spectral or other biophysical properties which generally tend to track its assay concentration. Pre-screening/profiling the library with respect to the compounds spectral properties should help one exclude false positives early on. While the most informative fluorescent profiling data set is obtained by performing a full excitation and emission scan of each well by using a monochromator-based plate reader, such an approach is practical only on a very limited scale as scanning each well requires long time. An alternative approach, applied here, is to perform plate reader scans using selected excitation and emission wavelength pairs to generate a multidimensional relational database that correlates compound concentration and the respective relative fluorescence intensity at a given wavelength set. A standard curve of Alexa 488 (A488) present on each plate as six-point concentration series, was used to compute a normalized fluorescence response, termed dye-equivalent concentration, for each compound at each concentration.
NCGC Assay Protocol Summary:
100 mM Tris buffer, pH 8.0
The wells in columns 1 through 4 of a Kalypsys polypropylene 1536-well compound plate were filled with standard solutions of fluorophore corresponding to the spectral region of interest. Solutions of A488 were placed in the following wells: Y1, Z1: 3 mM, Y2, Z2: 300 uM, Y3, Z3: 30 uM, Y4, Z4: zero (DMSO), AA1, AB1: 3 uM, AA2, AB2: 900 nM, AA3, AB3: 300 nM, AA4, AB4: zero (DMSO).
Six uL of buffer were dispensed to 1536-well Greiner black plates. Compounds and dye standards (23 nL) were transferred via Kalypsys PinTool. The plates were incubated for 15 min at room temperature, and then read on ViewLux (Perkin-Elmer) High-throughput CCD imager using 480 nm and 540 nm excitation and emission filter set.
Keywords: NIH Roadmap, MLSCN, MLI, MLSMR, qHTS, NCGC, A488, A-488, Fluorescent Profiling.
On the technique in general: Quantitative high-throughput screening tests each substance at several concentrations.
Regarding `O=C(O)[C@@H]1[C@@H](C(=O)O)[C@]23C[C@@]2(C(=O)O)[C@]2(C(=O)O)CCC3=C3CCCC312`, the outcome is “inactive [dye equivalency, Compound Type: qHTS ECL - NCI]”.
On the same count and under the same terms, next, `Cc1nn(-c2ccccc2)c2c1C(=O)NC(=O)C(C)(C)C2`: “inactive”.
Take `Cn1c(=O)[nH]c(=O)c2c1nc(NCCCn1ccnc1)n2Cc1cccc(Br)c1`: the outcome is “inactive [dye equivalency, Compound Type: qHTS ECL - DPISMR]”.
Same read-out and setting: next, `COCCn1c(=O)c(-c2ccc(OC)cc2)nc2cnc(Oc3cccc(Cl)c3)nc21`: “inactive [dye equivalency, Compound Type: qHTS ECL - Pharmacopeia]”; `O=C(CSc1nnc(-c2ccncc2)n1C1CCCCC1)Nc1ccccc1`: “inactive”.
The same measure, in the same setting: next, `CN(Cc1ccco1)c1cc(-c2ccccc2C(F)(F)F)ncn1`: “inactive [dye equivalency, Compound Type: qHTS ECL - Pharmacopeia]”; `CCCCCN(C(=O)NC(=O)Nc1ccccc1OC)S(C)(=O)=O`: “inactive”.
Same read-out and setting: next, `CCCc1nc2ccccc2c(=O)n1/N=C/c1ccc(O)c(O)c1`: “inactive [dye equivalency, Compound Type: qHTS ECL - DPISMR]”; `Cc1noc(C)c1S(=O)(=O)Nc1ccc(C(=O)O)cc1`: “inactive [dye equivalency, Compound Type: qHTS ECL - DPISMR]”.
In the case of `O=C(NC1(C(F)(F)F)N=C2SCCN2C1=O)c1ccco1` (stereo not given), the result was inactive.
Still for that read-out and setting: the value for `CC(=NC1CCN(Cc2ccccc2)CC1)c1c(O)[nH]c(=O)[nH]c1=O` was “inactive [dye equivalency, Compound Type: qHTS ECL - DPISMR]”; that for `Cc1cccc(N)c1SC1CCCCC1O` (stereo not given) was “inactive”.
Still for that read-out and setting: next, `COc1cc(OC)cc(C(=O)Nc2ccc(-c3nc4ccccc4o3)c(O)c2)c1`: “inactive”; `Cc1ccccc1C(OCC(O)CN1CCCCC1CCO)c1ccccc1` (stereo not given): “inactive”; `Cc1cc(Br)ccc1NC(=O)C1CCCO1` (stereo not given): “inactive [dye equivalency, Compound Type: qHTS ECL - DPISMR]”.
Same read-out and setting: the value for `Cc1ccc(S(=O)(=O)N2CCN(Cc3cccc(C)c3O)CC2)cc1` was “inactive”.
Turning to `CC(=O)c1c(C)[nH]c(C(=O)NCCCN2CCCC2)c1C`, the result was inactive.
On the same count and under the same terms, the value for `CN(C)c1cc2c(Nc3ccc4c(cnn4Cc4ccccc4)c3)ncnc2cn1` was “inactive [dye equivalency, Compound Type: qHTS ECL - SigmaAldrich]”.
Consider `O=C(O)c1c(Br)c(Br)c(Br)c(Br)c1C1c2ccc(O)cc2Oc2cc(O)ccc21`, for which the max dye equivalency was 15 nM [Compound Type: qHTS ECL - NCI, active compounds read high] (active).
Regarding `CCOC(=O)c1cc2n(c1N)-c1ccccc1C2=O`, the max dye equivalency is 39 nM [Compound Type: qHTS ECL - DPISMR, active compounds read high] (active).
Turning to `CCCOc1ccccc1C(=O)NCCCC(=O)O`, the result was inactive.
Still for that read-out and setting: the value for `COc1ccccc1CNc1cc(-c2ccccc2CN(C)C)ncn1` was “inactive [dye equivalency, Compound Type: qHTS ECL - Pharmacopeia]”; that for `O=C1c2ccncc2C(=O)N1C1CCCCC1` was “inactive”; that for `CCOc1ccc(OCC)c(NC(=O)CN(C)S(=O)(=O)c2cccc3nsnc23)c1` was “inactive”.
The same measure, in the same setting: next, `CC(C)NC(=O)N1CCC2(CC1)CCN(C(=O)c1cccn1C)CC2`: “inactive [dye equivalency, Compound Type: qHTS ECL - Pharmacopeia]”; `O=c1c(-c2ccc(F)cc2)nc2cnc(N3CCNCC3)nc2n1Cc1cccs1`: “inactive [dye equivalency, Compound Type: qHTS ECL - Pharmacopeia]”; `Cc1nc2cnc(N3CCNCC3)nc2n(Cc2ccc(F)cc2)c1=O`: “inactive [dye equivalency, Compound Type: qHTS ECL - Pharmacopeia]”.
In the case of `Cc1c(C)c2cc3c4c(oc3c(C)c2oc1=O)CCCC4`, the result was inactive.
`Cc1ccc2[nH]c(=O)c(-c3nc4c(C)cccn4c3NCc3ccco3)cc2c1`: the outcome was inactive.
Same read-out and setting: the value for `CCOC(=O)N1CCN(C(=O)c2ccc3nc4cc(Cl)ccc4c(=O)n3c2)CC1` was “inactive”; that for `Nc1nc(N)c2[nH]c(CNc3ccc(C(=O)O)cc3)nc2n1` was “inactive [dye equivalency, Compound Type: qHTS ECL - NCI]”; that for `ClC(Cl)(Cl)C(N1CCN(c2ccccc2)CC1)N1CCN(c2ccccc2)CC1` was “inactive [dye equivalency, Compound Type: qHTS ECL - NCI]”.
On to `O=C(NCc1ccc(Cl)cc1)c1cc2c(nc3sccn32)s1`, for which the result was inactive.
Same read-out and setting: the value for `COc1ccc(C2/C(=C(/O)c3ccc(OC(C)C)cc3)C(=O)C(=O)N2CCCN2CCOCC2)cc1` (stereo not given) was “inactive”; that for `COc1ccc(CCN2C(=O)c3[nH]nc(-c4ccccc4O)c3C2c2ccc(C)cc2)cc1OC` (stereo not given) was “inactive [dye equivalency, Compound Type: qHTS ECL - DPISMR]”; that for `CNC(=O)NCCN1CCCC1=O` was “inactive”.
Still for that read-out and setting: the value for `O=C(CCS(=O)(=O)c1cccc2nonc12)NCCc1ccccc1Cl` was “inactive”; that for `Cn1cccc1C(=O)N1CCC2(CC1)CN(c1cccc(-c3ccccc3)c1)C2` was “inactive [dye equivalency, Compound Type: qHTS ECL - Pharmacopeia]”; that for `CCOc1ccc(-n2c(SC(C)C(=O)OC)nc3c(c2=O)SCC3)cc1` (stereo not given) was “inactive”.
Still for that read-out and setting: next, `Cc1ccc(S(=O)(=O)Nc2ccccc2CNc2c(C)n(C)n(-c3ccccc3)c2=O)cc1`: “inactive”; `Cc1cccc(N2CCN(C(c3ccccc3)c3nnnn3CC3CCCO3)CC2)c1C` (stereo not given): “inactive”; `COC(=O)Cc1c(C)c2ccc(OCC(=O)NCc3ccc4c(c3)OCO4)cc2oc1=O`: “inactive [dye equivalency, Compound Type: qHTS ECL - DPISMR]”.
Regarding `Cc1cc(C(F)(F)F)n2ncc(-c3ccccc3)c2n1`, the outcome was “inactive [dye equivalency, Compound Type: qHTS ECL - DPISMR]”.
Same read-out and setting: the value for `c1cnc(NC2C3CC4CC(C3)CC2C4)nc1` (stereo not given) was “inactive”; that for `O=c1c(-c2ccc(F)cc2)nc2cncnc2n1-c1ccccc1` was “inactive [dye equivalency, Compound Type: qHTS ECL - Pharmacopeia]”.
